Bioassay records from PubChem BioAssay.
KKLEB tox: counter-screen for CF NF-kB inhibitors: cytotoxicity; KKLEB CF airway cells viability, ATPlite luminescence, overnight; stronger effect = lower value; cells stimulated with P. aeruginosa culture filtrate; activity change (cytotoxicity), % at 5 µM; actives 0.36% (n = 360,000);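 active = corrected activity change at or below -50% at 5 µM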
TWEAK Fn14 block: TWEAK-Fn14 signaling inhibition | TWEAK-stimulated Fn14 reporter cells, luciferase luminescence, 8 h | inhibition, % at 10 µM | actives 2% (n = 360,000); in the data active = inhibition above about 50%
TROY signal inh: blocks TROY-dependent signaling in reporter cells. Q293 LMP1-TROYcd NF-kB luciferase reporter, 4 h. inhibition, % at 10 µM. actives 0.98% (n = 360,000). AID 1347056;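 active = compounds whose plate-normalised and pattern-corrected inhibition of the luciferase reporter signal at the single screening dose is 50% or more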
Peg3 prom inh: Peg3 promoter activity inhibition. HeLa PEG-Prom luciferase reporter, luminescence, overnight. inhibition, % at 20 µM. actives 1.7% (n = 360,000). AID 588405;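 active = inhibition of at least 50% at 20 µM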
CF NFkB inh: inhibitors of cystic fibrosis induced NF-kB; KKLEB NF-kB-GFP reporter, PAF-induced, GFP fluorescence overnight; inhibition, % at 5 µM; actives 0.86% (n = 360,000); AID 588850;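 active = at least 50% inhibition at 5 µM, scaled per plate between neutral and stimulator controls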;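 note: PAF is a Pseudomonas aeruginosa culture filtrate used as stimulus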
HIF-2a inh: inhibitors of HIF-2a. inhibition, % at 18.8 µM. AID 624352. actives 0.72% (n = 360,000). 786-0 RCC cells HIF-2a reporter, luciferase luminescence, overnight;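 active = inhibition of the luminescence signal of 40% or more relative to plate controls, in a single-dose primary screen at 18.75 µM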
Of the large screens only hits and unclear results are named; the others gave an inactive call. The list is not random: actives were taken first. Their share in the collection is about 4%.

COc1ccc(-c2nc(CN3CCN(c4cc(C)nc(C)c4)CC3)c(C)o2)c2ccccc12	Peg3 prom inh 82
Clc1ccc(-c2nc(-c3ccccn3)no2)cc1Cl	TWEAK Fn14 block 80.3
CC(C)Oc1ccc(C(CCNCc2ccc(O)cc2)c2ccccc2)cc1 (stereo not given)	Peg3 prom inh 106.1
COc1ccc2oc3cc(NCCN(C)C)ccc3c(=O)c2c1	none
O=C(C(=O)N1CCN(c2ccccc2)CC1)c1ccccc1	none (no result: KKLEB tox, TWEAK Fn14 block, TROY signal inh, Peg3 prom inh, CF NFkB inh)
COc1ccc(C(=O)/C=C/c2ccc(N(C)C)cc2)c(OC)c1	none
Cc1nn(Cc2ccccc2Cl)c2sc(C(=O)Nc3ccccc3N3CCOCC3)cc12	TWEAK Fn14 block 60.6
N/C(=N\OC(=O)/C=C/c1ccccc1Cl)c1ccccn1	TWEAK Fn14 block 75.1, TROY signal inh 68.0
O=[N+]([O-])c1ccc(O)c(N=Cc2sc3ccccc3c2O)c1	TWEAK Fn14 block 76, TROY signal inh 76
Oc1ccc(Cl)cc1N=Cc1sc2ccccc2c1Cl	none
COc1cccc(CNc2nc3cc(-c4ccc(OC)c(OC)c4)sc3c(=O)n2C)c1	TWEAK Fn14 block 53.6
CCCCn1nnnc1C(c1cc2ccccc2o1)N1CCN(c2cc(C)nc3ccccc23)CC1 (stereo not given)	none (no result: KKLEB tox, Peg3 prom inh, CF NFkB inh)
COc1ccc(Nc2c3ccccc3nc3ccccc23)cc1	Peg3 prom inh 77.6
CCCCCCCCN1C(=O)[C@H](CC(=O)N2CCN(C(=O)C3CC3)CC2)C[C@@]2(C(=O)OCC)CCCC=C12	none (no result: KKLEB tox, Peg3 prom inh, CF NFkB inh)
COc1ccc(-c2nc(-c3cccs3)no2)cc1	TWEAK Fn14 block 86, TROY signal inh 58
CCN1C[C@@H]2[C@@H]3C(=O)N(Cc4ccccc4)C(=O)[C@@H]3[C@](CC)(C1=O)N2C(=O)c1ccc(F)cc1	none
O=C(CSc1nc2ccccc2s1)NCc1cc([N+](=O)[O-])ccc1O	none
Cc1sc(-n2c(C)cc(/C=C3\SC(=S)NC3=O)c2C)c(C#N)c1C	Peg3 prom inh 75.3
CC(=O)c1c(C)[nH]c(C(=O)OCCOc2ccccc2)c1C	TROY signal inh 61.6
CCCCC(=O)NC(c1ccc(N(C)C)cc1)c1ccc2cccnc2c1O (stereo not given)	none
O=C(N/N=C\c1ccc2c(c1)OCO2)c1cncc(Br)c1	TWEAK Fn14 block 58
COc1ccc(C(CNC(=O)COc2cccc(C(F)(F)F)c2)N2CCCC2)cc1 (stereo not given)	none
Cc1sc2ncnc(N3CCC(C(=O)NNC(=O)COc4ccc(Cl)cc4)CC3)c2c1C	TWEAK Fn14 block 86.8, TROY signal inh 50.5
Cc1ccc(S(=O)(=O)N2CCN(C(=O)Cn3nc(C)c([N+](=O)[O-])c3C)CC2)cc1	none
C[C@@H]1COC(=O)[C@H](Cc2ccc(F)cc2)C/C=C\C[C@@H](CC(=O)N[C@H](CO)Cc2ccccc2)C(=O)N1	none
COc1ccc(CC(=O)NCc2ccccc2)cc1OC	none
COCCNc1nnnc2c1sc1nc(N3CCOCC3)c3c(c12)CC(C)(C)OC3	none
Cc1cc(/C=C2\Cc3ccccc3C2=O)c(C)n1-c1ccccc1	TWEAK Fn14 block 53.9, HIF-2a inh 43.9
COC(=O)c1ccc(CN2CCCC(CO)(Cc3ccc(F)cc3F)C2)cc1 (stereo not given)	none
COc1ccc(N2CCN(c3ccc(NC(=O)NN)cc3)CC2)cc1	none
CCOC(=O)C1=CN(CC)S(=O)(=O)NC1CC (stereo not given)	none
CCS(=O)(=O)N1CCC(C(=O)Oc2ccc(Br)cc2)CC1	TWEAK Fn14 block 79.2
CCCCOc1ccc(C)cc1CN(CCO)CCO	none
COc1cccc(CNc2nc(NCc3ccccc3)nc3ccsc23)c1	Peg3 prom inh 64.0
CCOC(=O)c1c(C)[nH]c(/C(C)=N/O)c1C	none
CC(=O)Nc1nc(C)c(-c2csc(Nc3ccc(O)cc3)n2)s1	CF NFkB inh 78.1
Cc1cccc(NC(=S)NC(=O)Cc2ccccc2)c1C	none
